This is a sample that favours compounds with a hit; in the whole collection about 10% have one here.
NPR1 antag – human Npr1 receptor antagonism; 76,000 compounds, 1.6% hits; HEK293 hNpr1 GloSensor cGMP, ANP-stimulated luminescence; P16066; Potency, µM (series often up to 46.3 µM), for inactives: top-dose activity change, negative = inhibition, usual class: inhibitors; calls by dose curve; also: nearly all actives have a fitted effect of over 60% in size
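Compound pre-incubated 30 min at room temperature on GloSensor-loaded HEK293 cells stably carrying hNpr1 and the pGS-40F cGMP biosensor. Stimulation uses hNppA at 0.1 nM final; luminescence is taken at baseline and 20 min post-agonist.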
3T3 cytotox – cytotoxic compounds in NIH 3T3 cells | NIH 3T3 viability, CellTiter-Glo ATP luminescence, 48-72 h | Potency, µM (highest dose often 96.7 µM), inactives show at the highest dose activity change, negative = cytotoxicity, usual class: inhibitors | 94,000 compounds, 4.3% hits | AID 1345082; also: nearly all actives have a fitted effect of over 55% in size
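Cells were seeded at 400 per well, treated with pin-transferred compound, and kept 48 or 72 hr at 37 °C before CellTiter-Glo addition and luminescence imaging of cellular ATP.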
GPT2 inhibitor – GPT2 alanine aminotransferase inhibition. Recombinant GPT2, coupled pyruvate oxidase/HRP Amplex Red fluorescence. Potency, µM (highest dose often 57.7 µM), for inactives: top-dose activity change, negative = inhibition, actives largely listed as inhibitors. 100,000 compounds, 0.25% hits; also: nearly all actives have a fitted effect of over 60% in size
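GPT2 10ng/uL, a-KG 250uM, L-Ala 2mM, HEPES pH7.5 + 0.0001% Tween; 30 min RT. Then Amplex mix (PO/HRP/ThPP), 30 min RT dark, fluorescence. AOA 50uM used as positive control.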
FLuc inh – Photinus pyralis luciferase inhibition. purified P. pyralis luciferase, luminescence, biochemical. P08659. Potency, µM (doses to about 115 µM), most hits filed as inhibitors. 76,000 compounds, 2.5% hits. AID 1347043; also: nearly all actives have a fitted effect of over 65% in size
Target sequence (P08659 whole entry, looked up): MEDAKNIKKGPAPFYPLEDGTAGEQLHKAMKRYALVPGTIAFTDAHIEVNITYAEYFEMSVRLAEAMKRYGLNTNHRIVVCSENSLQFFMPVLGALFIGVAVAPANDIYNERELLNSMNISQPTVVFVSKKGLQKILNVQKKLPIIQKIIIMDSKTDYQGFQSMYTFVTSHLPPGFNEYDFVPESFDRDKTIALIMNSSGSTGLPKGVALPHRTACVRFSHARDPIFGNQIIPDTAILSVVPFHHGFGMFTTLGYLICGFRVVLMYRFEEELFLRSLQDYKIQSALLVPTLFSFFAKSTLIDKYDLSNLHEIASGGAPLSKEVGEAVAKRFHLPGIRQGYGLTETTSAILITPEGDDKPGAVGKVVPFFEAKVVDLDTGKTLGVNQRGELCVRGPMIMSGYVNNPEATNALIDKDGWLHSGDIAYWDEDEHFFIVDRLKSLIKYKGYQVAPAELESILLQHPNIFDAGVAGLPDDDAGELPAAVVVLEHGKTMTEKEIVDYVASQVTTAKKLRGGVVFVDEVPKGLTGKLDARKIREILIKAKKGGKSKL
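Luminescence read by CCD imager after adding enzyme (10nM final) to wells holding compound, titrated in qHTS. Substrates 10uM each D-luciferin and ATP; buffer 50mM Tris acetate pH 7.5, 10mM Mg acetate, Tween-20, BSA.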
HEK cytotox – cytotoxic compounds in HEK 293 cells | HEK 293 viability, ATP luminescence (CellTiter-Glo), 48-72 h | Potency, µM (titrated, usually from 115 µM), for inactives: at the highest dose activity change, negative = cytotoxicity, actives largely listed as inhibitors | 94,000 compounds, 6.6% hits | AID 1345083; also: nearly all actives have a fitted effect of over 60% in size
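Pintool-delivered compounds were incubated with HEK 293 cells (250 cells/well) at 37 degree Celsius for 48 or 72 hr. ATP-dependent luminescence (CellTiter-Glo) then reported remaining viable cells.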
Starred values were filed as active, the others as inactive; i = inactive; ? = inconclusive; nt = no result given; ! = a repeat was not active; [ ] = another dose, or the depositor's remark. Unless noted, calls follow the shape of the dose curve; as a rule, active = well fitted curve in the direction sought with a large enough effect; inconclusive = small, poorly fitted or top-dose-only effect, or another doubt; inactive = no such curve, though single readings can be large; an effect the other way counts as inactive or inconclusive. % is scaled to controls: 0 for no effect and ±100 for the full control effect; potency is read from the fitted curve at half-maximal effect.

SMILES | NPR1 antag | 3T3 cytotox | GPT2 inhibitor | FLuc inh | HEK cytotox
COc1ccc(-c2cccc(C(=O)NCC(C)C)c2)nn1 | nt | ? | nt | nt | -23%[172 µM]
COc1cccc(CN2CCOC3CCN(Cc4ccccc4O)CC3C2=O)c1 (stereo unspecified) | -4%[70.6 µM] | -12%[138 µM] | -8%[88.5 µM] | i | ?
CC(C)NC(=O)C1CCN(c2nccc(Nc3ccccc3Cl)n2)CC1 | nt | ? | i | nt | ?
CCN1c2cc(C(=O)NCc3ccc(SC)cc3)ccc2C(=O)N2CCCCCC21 (stereo unspecified) | -8% | ? | -1% | i | ?
O=C(NC1CCCN(c2cc(-c3ccc(Cl)cc3)[nH]n2)C1)c1ccc2c(c1)OCO2 (stereo unspecified) | -21% | ? | -12% | ? | 45µM*
Cc1ncsc1CN1CCC(N2CC3(CCCCC3)C2c2ccccc2)CC1 (stereo unspecified) | nt | ? | -4% | nt | 45µM*
COc1ccc(-c2cc3c(=O)n(CCNC(=O)Cc4ccsc4)ccn3n2)cc1 | -21% | ? | ? | 11µM* | ?
CCN1c2cc(C(=O)Nc3ccc(N4CCOCC4)cc3)ccc2C(=O)N2CCCCC21 (stereo unspecified) | 0% | 20µM* | i | i | ?
COC[C@@H]1CN(C(=O)c2nccc3ccccc23)C[C@H]1c1ccncc1 | -10% | -7% | i | i | i
COc1ccc(C(=O)N2CCC(n3cc(-c4nc(C(C)C)no4)nn3)C2)cc1OC (stereo unspecified) | 0% | -15% | i | i | -8%
CN1CCC2(C1)CN(CC1CC1)c1ccc(C(=O)NC3CCC3)cc12 (stereo unspecified) | -3%[70.6 µM] | ? | ? | i | ?
COc1ccc(OC2CCN(C3CCCC3)CC2)c(C(=O)NCCCN2CCCC2=O)c1 | 2% | -12% | i | i | -22%
O=C(NCc1cccc(C(F)(F)F)c1)c1ccc2nnc(-c3ccc(Cl)cc3)n2c1 | nt | 40µM* | -14% | nt | 45µM*
COCCCn1c(C)cc(C(=O)NCCc2noc(-c3ccccc3)n2)c1C | -3% | ? | 4% | i | 40µM*
O=C(NC1CC1)c1ccc2c(c1)CC(=O)N2Cc1ccc(F)cc1 | -2% | ? | i | i | -1%
COCC(=O)NC[C@@H]1C=C(C)[C@H](Cc2nc3ccccc3[nH]2)C[C@H]1C(C)C | -22%[70.6 µM] | ? | -1%[88.5 µM] | i | ?
COc1ccc(-c2nnc([C@H]3CCN(C(=O)c4ccc(F)cc4)C3)o2)cc1 | 1%[70.6 µM] | -21%[138 µM] | 2%[88.5 µM] | i | -12%[172 µM]
CC1CCCC(C)N1C(=O)c1cc(-c2cc(Cl)cc(Cl)c2)c2nncn2n1 (stereo unspecified) | nt | ? | i | nt | -14%
Cc1ccc(CN2CCC3(CC2)COCCN3C(=O)OCc2ccccc2)o1 | 1%[70.6 µM] | 45µM* | i | i | 28µM*
Cc1ncc2n1C(=O)N(C1CCN(Cc3ccc(OC(F)(F)F)cc3)CC1)C2 | ? | ? | i | i | 14µM*
CC(C)NC(=O)NC[C@H]1O[C@@H](CC(=O)N2CCc3ccccc32)[C@H](O)[C@@H]1O | 1%[70.6 µM] | ? | i | i | -12%[172 µM]
CC(C)C[C@@H]1N[C@H](C(=O)NCc2ccco2)Cc2c[nH]c3cccc1c23 | 4%[70.6 µM] | 100µM* | -17%[88.5 µM] | i | 35µM*
COc1ccc(CN2CCC3(CC2)CC(c2cccc(C(F)(F)F)c2)=NO3)cc1 | 2% | ? | i | i | 50µM*
COc1ccc(-c2nnc(C[C@@H]3C[C@@H](C(C)C)[C@H](CO)C=C3C)o2)cc1 | -2%[70.6 µM] | ? | -5%[88.5 µM] | i | 40µM*
Cc1ccc(Nc2ccnc(N3CCCC(C(=O)NCC(F)(F)F)C3)n2)cc1 (stereo unspecified) | nt | 35µM* | i | nt | ?
SMILES | NPR1 antag | 3T3 cytotox | GPT2 inhibitor | FLuc inh | HEK cytotox
CC(C)CCN1CCOc2cc(C(=O)Nc3ccccc3)ccc2C1 | -21%[70.6 µM] | 11µM* | -33%[88.5 µM] | i | ?
Cc1ccc(NC(=O)C2CCN(c3cc(C(F)(F)F)ncn3)CC2)c(C)c1 | ? | -17% | i | i | ?
CO[C@H]1C(=O)N(C(C)C)[C@H]1C1CCN(S(=O)(=O)c2cccc3cccnc23)CC1 | nt | -12% | -1% | nt | -2%
COc1ccccc1-c1cc(C(=O)NC2CCOC2)c2cnn(C)c2n1 (stereo unspecified) | nt | -17%[138 µM] | nt | nt | 4%[172 µM]
COc1ccc(NC(=O)c2ccc3c(c2)N(C)C2CCCN2C3=O)cc1OC (stereo unspecified) | 0% | -29% | i | i | ?
Cc1ccc(-c2cc(C(=O)NCc3cccc(F)c3)nn3cnnc23)cc1 | nt | ? | 4% | nt | ?
CS(=O)(=O)Nc1ccc(C2(C(=O)NCc3ccc(F)cc3)CCCCC2)cc1 | 3% | -12% | -5% | i | -8%
CN(C)c1cccc(-c2cnc(Nc3ccc4c(c3)OCCO4)c3c2CCO3)c1 | ? | -23%[138 µM] | i | 3.5µM* | ?
CN(C)CCN(C)[C@@H]1[C@H](O)[C@H](CO)O[C@@H]1CN(Cc1ccc(Cl)cc1)Cc1cccc(Cl)c1 | ? | 28µM* | -9% | i | ?
Cc1nn(-c2ccccc2)c2c1C(C(C)C)N(C1CCCN(C(=O)C(C)(C)C)C1)C2=O (stereo unspecified) | nt | -5% | nt | nt | ?
COc1cccc(CN2CCC(C(=O)Nc3ccccc3-c3cccc(OC)c3)CC2)c1 | ? | ? | -10% | i | 22µM*
Cc1cccc(S(=O)(=O)N2CCc3c(C(=O)NCCN4CCCCC4)cccc32)c1 | -3% | ? | ? | i | ?
O=C(NCCc1ccc(Cl)cc1)c1ccc2nnc(-c3cc(C(F)(F)F)cc(C(F)(F)F)c3)n2c1 | nt | 25µM* | i | nt | 20µM*
O=C(C1CCN(S(=O)(=O)c2cccc(C(F)(F)F)c2)CC1)N1CCC(c2ccccc2)CC1 | nt | ? | -6% | nt | 22µM*
CC#CCn1cc2c3c(cccc31)[C@H](CC(C)C)N[C@H](C(=O)NCc1ccco1)C2 | -10%[70.6 µM] | 89µM* | ? | i | ?
O=C(NCc1ccc(Cl)cc1)c1cc2cccnn2n1 | 0%[70.6 µM] | ? | 4%[88.5 µM] | 45µM* | ?
O=C(c1cccc2c1CCN2C(=O)Nc1ccccc1)N1CCN(c2ccccc2)CC1 | -24% | -17% | i | 28µM* | ?
Cn1ncc2c(C(=O)NC3CC3)cc(-c3cccnc3)nc21 | nt | 40µM*! | 5%[88.5 µM] | nt | 63µM*!
CCCn1nc(C)cc1CN(CC)C(=O)C1CCN(c2cnn(C)c(=O)c2)C1 (stereo unspecified) | 3% | -18% | -5% | i | 2%
O=C(c1ccccc1F)N1CCN(Cc2ccccc2-c2ccccc2F)CC1 | nt | ? | 4% | nt | ?
Cc1ccccc1Cn1cc(-c2ccncc2)cc1C(=O)NC1CC1 | 1% | ? | -1% | i | ?
COc1cccc(N2C(=O)NC(=NC3CCCC3)C23CCCN(CCC(C)C)C3)c1 (stereo unspecified) | nt | 32µM* | i | nt | ?

Compound activity (PubChem BioAssay)
